Only some compounds are listed: those with a hit (about 7% of all), similar ones and a draw of the others.
PI5P4Ka inh: PI5P4K alpha (human) kinase inhibition; actives 1.2% (n = 330,000); AID 652105; max response, %; PI5P4Kalpha enzyme, ADP-Glo luminescence, 60 min; hits give low values; P48426; active means max response of -50% or lower; inconclusive means between -30% and -50%; inactive means -30% or higher; further: value at the top dose of about 77 µM; on the % scale 0 is the no-effect control and ±100 the full control effect
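Enzyme plus substrate dispensed, test compounds pinned in, then ATP (5 microM final) added. After 60 min at RT, ADP-Glo reagent 1 for 45 min and reagent 2 for 30 min preceded luminescence imaging.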
JMJD2A Tudor: blocks the human JMJD2A Tudor domain; AlphaScreen JMJD2A-Tudor / H3K4me3 peptide binding; Potency, µM (doses to about 114 µM), without a hit: at the top dose activity change, negative = inhibition, most hits filed as inhibitors; actives 4.4% (n = 390,000); AID 504339; further: potency means the concentration at half of the fitted maximal effect; on the % scale 0 is the no-effect control and ±100 the full control effect; nearly all actives have a fitted effect of over 50% in size
BAZ2B inh: BAZ2B (human) inhibition | AlphaScreen BAZ2B-H3K14Ac peptide displacement | Potency, µM (doses to about 114 µM), inactives show top-dose activity change, negative = inhibition, most hits filed as inhibitors | Q9UIF8 | actives 4.4% (n = 360,000) | AID 504333; further: potency means the concentration at half of the fitted maximal effect; on the % scale 0 is the no-effect control and ±100 the full control effect; nearly all actives have a fitted effect of over 60% in size
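AlphaScreen displacement of biotin-H3(5-23)K14Ac peptide (50 nM final) from BAZ2B (50 nM final) in PBS pH 7.4, 0.01% Tween-20; complex preformed 30 min RT, then compounds (top 110 uM) 30 min RT, beads 20 min dark.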
GCN5L2 inh: GCN5L2 (KAT2A) acetyltransferase inhibition; Q92830; GCN5L2 HAT assay, ThioGlo1 CoA-SH fluorescence; Potency, µM (doses to about 58.9 µM), for inactives: top-dose activity change, negative = inhibition, usual class: inhibitors; actives 0.21% (n = 390,000); AID 504327; further: potency means the concentration at half of the fitted maximal effect; on the % scale 0 is the no-effect control and ±100 the full control effect
Target sequence (Q92830 whole entry, looked up): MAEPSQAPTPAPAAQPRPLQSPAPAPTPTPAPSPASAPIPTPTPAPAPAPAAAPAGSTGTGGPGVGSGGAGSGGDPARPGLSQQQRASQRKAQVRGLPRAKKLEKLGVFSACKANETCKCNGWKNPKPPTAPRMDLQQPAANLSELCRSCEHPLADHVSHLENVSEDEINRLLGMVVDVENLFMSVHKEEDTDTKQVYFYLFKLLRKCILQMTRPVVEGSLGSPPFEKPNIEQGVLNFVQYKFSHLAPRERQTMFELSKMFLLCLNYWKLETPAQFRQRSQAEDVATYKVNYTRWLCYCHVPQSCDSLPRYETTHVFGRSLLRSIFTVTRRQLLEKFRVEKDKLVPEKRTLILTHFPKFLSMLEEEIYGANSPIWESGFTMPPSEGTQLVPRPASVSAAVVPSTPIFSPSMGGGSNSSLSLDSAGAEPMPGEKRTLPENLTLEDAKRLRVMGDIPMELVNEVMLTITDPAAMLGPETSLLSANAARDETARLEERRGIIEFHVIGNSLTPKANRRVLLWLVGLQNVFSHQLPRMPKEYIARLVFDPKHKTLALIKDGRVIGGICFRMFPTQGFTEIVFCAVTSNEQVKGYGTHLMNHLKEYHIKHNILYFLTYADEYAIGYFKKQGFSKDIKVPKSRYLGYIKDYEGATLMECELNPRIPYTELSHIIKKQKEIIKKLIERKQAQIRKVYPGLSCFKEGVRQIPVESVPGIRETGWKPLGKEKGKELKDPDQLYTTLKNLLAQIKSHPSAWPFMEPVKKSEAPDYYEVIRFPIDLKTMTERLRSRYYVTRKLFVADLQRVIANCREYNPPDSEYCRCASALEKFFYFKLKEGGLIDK
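Enzyme at 20nM final was mixed with library compounds for 15 min at room temperature. Peptide H3(1-25) at 75uM, acetyl-CoA at 70uM and ThioGlo1 at 50uM were then added. Plates were read immediately and after 20 min (Ex340nm/Em540nm).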
PLK1 PBD inh: PLK1 (human) polo-box domain binding inhibition. AID 720504. Plk1 PBD binding of FITC phosphopeptide, fluorescence polarization. P53350. Potency, µM, for the others: max response, negative = inhibition, usual class: inhibitors. actives 2.8% (n = 360,000); further: potency means the concentration at half of the fitted maximal effect; series mostly up to about 57 µM; on the % scale 0 is the no-effect control and ±100 the full control effect; nearly all actives have a fitted effect of over 65% in size
HP1b chromo inh: HP1-beta chromodomain-methylated histone interaction inhibition; AlphaScreen HP1-beta / biotin-H3K9me3 peptide binding; Potency, µM (top dose mostly 114 µM), without a hit: top-dose activity change, negative = inhibition, usual class: inhibitors; actives 0.56% (n = 390,000); AID 540317; further: potency means the concentration at half of the fitted maximal effect; nearly all actives have a fitted effect of over 70% in size
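AlphaScreen: HP1-beta (50 nM) preformed 30 min with biotin-H3(1-18)K9me3 peptide (50 nM) in PBS pH 7.4, 0.01% Tween-20. Compound added for 30 min at RT, then streptavidin donor/nickel chelate acceptor beads (10 ug/mL) for 30 min.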
An asterisk follows results filed as active; [ ] = dose if it differs, or a comment. Unless noted, the call rests on the fitted dose curve; in most records, active means well fitted curve in the direction sought with a large enough effect; inconclusive means small, poorly fitted or top-dose-only effect, or another doubt; inactive means no such curve, though single readings can be large; an effect the other way counts as inactive or inconclusive.

Results for O=Nc1c(O)c2ccccc2c2ccccc12 ?
PI5P4Ka inh: 0; JMJD2A Tudor: 56µM*; PLK1 PBD inh: -1%; HP1b chromo inh: inconclusive

What do the screens show for `CCCCn1c(O)c(C(C)=NCc2ccc3c(c2)OCO3)c(=O)[nH]c1=O`?
PI5P4Ka inh: -1; JMJD2A Tudor: 89µM*; BAZ2B inh: 1%; GCN5L2 inh: -8%; PLK1 PBD inh: inconclusive; HP1b chromo inh: -9%

Results for Cc1ccc(N2C(=O)NC(=O)/C(=C\c3ccsc3)C2=O)cc1C ?
BAZ2B inh: 5%; GCN5L2 inh: 7%

What do the screens show for `O=c1[nH]c(SCc2n[nH]c(=S)n2-c2ccccc2)nc2ccccc12`?
PI5P4Ka inh: -16; JMJD2A Tudor: 7.9µM*; BAZ2B inh: -10%; GCN5L2 inh: -1%; PLK1 PBD inh: -13%; HP1b chromo inh: 24%

How did C[C@H]1CO1 do in these assays?
GCN5L2 inh: 9%

Results for COc1cc(C)c(CNCCc2c[nH]c3ccccc23)cc1C ?
PI5P4Ka inh: 7; JMJD2A Tudor: 22µM*; BAZ2B inh: 40µM*; GCN5L2 inh: -20%; PLK1 PBD inh: -13%; HP1b chromo inh: inconclusive

What do the screens show for `CC(C)(O)C1O[C@H]2CC[C@@]3(C)[C@@](O)(CC[C@H]4Cc5c([nH]c6ccccc56)[C@@]43C)C2=CC1=O` (stereo partly specified)?
GCN5L2 inh: -27%

How did COc1ccc(/C=C2/C(=O)NC(=O)N(c3ccccc3)C2=O)cc1CN1C(=O)c2ccccc2C1=O do in these assays?
PI5P4Ka inh: -53*; JMJD2A Tudor: -35%; BAZ2B inh: inconclusive; GCN5L2 inh: -25%; PLK1 PBD inh: 6µM*; HP1b chromo inh: 20%

What do the screens show for `CCCN1CCc2cc(O)cc3c2C1Cc1ccc(O)c(O)c1-3` (stereo unspecified)?
GCN5L2 inh: -10%

Results for N#CC1c2ccccc2-n2nncc2CN1S(=O)(=O)c1cc(Cl)cc(Cl)c1 (stereo unspecified) ?
PI5P4Ka inh: -6; JMJD2A Tudor: 89µM*; PLK1 PBD inh: -23%; HP1b chromo inh: 28%

Results for COc1cc([C@@H]2c3cc4c(cc3[C@H](O)[C@H]3COC(=O)[C@@H]23)OCO4)cc(OC)c1OC ?
JMJD2A Tudor: -18%; HP1b chromo inh: 72%

What do the screens show for `O=C1NC(=S)N(Cc2ccco2)C(=O)/C1=C\c1cccs1`?
GCN5L2 inh: 8.9µM*

Results for CCOC(=O)[C@]12Cc3cc(OC)ccc3[C@H]1N(C1CCCCC1)C(=O)c1cc(OC)ccc12 ?
PI5P4Ka inh: 3; PLK1 PBD inh: inconclusive

How did CCN1C(=O)NC(=O)/C(=C/c2cc(C)n(-c3sc(C)c(C)c3C#N)c2C)C1=O do in these assays?
PI5P4Ka inh: inconclusive; JMJD2A Tudor: inconclusive; BAZ2B inh: -16%; GCN5L2 inh: -22%; PLK1 PBD inh: 2.1µM*; HP1b chromo inh: inconclusive

How did CC1CC2CC(=O)C3CCCN4CCCC2[C@]34C1 (stereo partly specified) do in these assays?
GCN5L2 inh: -1%

Results for Nc1c(C(=O)NCc2ccco2)c2nc3ccccc3nc2n1Cc1ccc(F)cc1 ?
PI5P4Ka inh: inconclusive; JMJD2A Tudor: 3%[11.4 µM]; BAZ2B inh: 2%; GCN5L2 inh: -14%; PLK1 PBD inh: 27µM*; HP1b chromo inh: 6%
